Measurements published in PubChem BioAssay (Tox21).
Records with an inconclusive call do not appear. Entries that show only a call come without a potency. Values without a mark were called inactive. Activity calls are given as the source filed them. Calls come from the whole dose curve.

Test: Nuclear factor erythroid 2-related factor 2/antioxidant responsive element (Nrf2/ARE) small molecule agonists: luciferase reporter gene qHTS assay in human keratinocytes (AID 1919969); note: nearly all actives have a fitted effect of over 35% in size
Settings: KeratinoSens HaCaT ARE-luciferase, luminescence, 24 h; series mostly up to 92.4 µM
Text: National Center for Advancing Translational Sciences [NCATS]
Division of Preclinical Innovation [DPI]
U.S. Environmental Protection Agency [EPA]
National Institutes of Environmental Health Sciences [NIEHS]
National Toxicology Program [NTP]
U.S. Food and Drug Administration [FDA]
Oxidative stress has been implicated in the pathogenesis of a variety of diseases ranging from cancer to neurodegeneration. The antioxidant response element (ARE) signaling pathway plays an important role in the amelioration of oxidative stress. The KeratinoSens (Givaudan, Switzerland) is an in vitro test method which quantifies luciferase induction as a measure of activation of Keap1-Nrf2-antioxidationt/electrophile response element (ARE) dependant pathway in HaCaT human keratinocytes stably transfected with a selectable plasmid. The KeratinoSens assay is a cell-based assay with a reporter cell line to detect potential skin sensitizers by their ability to induce the Nrf2/ARE-response. The activation of the report gene under culture conditions can be detected by ONE-Glo Luciferase Assay System (Promega, Madison, WI). This cell line has been used to screen the Tox21 10K compound library to identify agonists that induce oxidative stress. The cytotoxicity of the Tox21 compound library against the KS-ARE cell line was tested in parallel by measuring the cell viability using CellTiter- Fluor assay system (Promega, Madison, WI) in the same wells.
HaCaT derived cell line KeratinoSens were dispensed at 1,500 cells/5uL/well in 1536-well white wall/solid bottom plates using a Multidrop Combi (ThermoFisher Scientific, Waltham, MA) dispenser. After the assay plates were incubated at 37 C/5% CO2 for 5 h, 23 nL of compounds dissolved in DMSO, positive controls or DMSO only was transferred to the assay plate by a pintool workstation (Kalypsys, San Diego, CA). The plates were incubated at 37 C/5% CO2 for 23 h, followed by addition of 1uL/well of CellTiter-Fluor reagent into the assay plates using a Flying Reagent Dispenser (Aurora Discovery, San Diego, CA) for cell viability readout that measures cytotoxicity. After 1 h incubation at 37 C/5% CO2 the fluorescence intensity was measured using a ViewLux (PerkinElmer, Shelton, CT) plate reader. Then 4uL/well of One-Glo were added using a Flying Reagent Dispenser. After the plates were incubated at room temperature for 30 min, the luminescence intensity in the assay plates was measured using ViewLux plate reader.
Potency is the fitted concentration of half-maximal effect.

SMILES	Potency	activity, positive = activation
CCC=CC#N	inactive	
C[N+]1(C)CCCC(OC(=O)C(O)(c2ccccc2)c2ccccc2)C1 (stereo not given)	inactive	
C[C@H]1C[C@H]2[C@@H]3CCC4=CC(=O)C=C[C@]4(C)[C@H]3C(=O)C[C@]2(C)[C@@]1(O)C(=O)CO	inactive	
C=CCCCC	inactive	
CN1CCN(CC(=O)N2c3ccccc3C(=O)Nc3cccnc32)CC1		-1.98% [at 8.39 µM]
SCCCCCCCCS	inactive	
CC(=O)Oc1cc(C(C)C)c(OCCN(C)C)cc1C	inactive	
S=c1[nH][nH]c(=S)s1	inactive	
Nc1ccc(Cl)cc1[N+](=O)[O-]	inactive	
COc1ccc(OC)c(N=Nc2c(O)ccc3ccccc23)c1	27.3 µM (active)	
Cc1cc(N)c(S(=O)(=O)O)cc1Cl	inactive	
C1CCN2C[C@@H]3C[C@@H](CN4CCCC[C@@H]34)[C@H]2C1	inactive	
CCC(O)C(C)(C)C (stereo not given)	inactive	
CC1(C)CC(N)CC(C)(C)N1	inactive	
CN(C)CCC[C@@]1(c2ccc(F)cc2)OCc2cc(C#N)ccc21	inactive	
CCCCCCCCOc1ccc(C(=O)O)cc1	60.4 µM (active)	
CNc1c2c(nn1C)CCCC2	inactive	
COC(=O)/C=C\C(=O)O	inactive	
COC(=O)N/N=C/c1c[n+]([O-])c2ccccc2[n+]1[O-]	inactive	
CCN1CCC[C@H]1CNC(=O)c1cc(S(N)(=O)=O)ccc1OC	inactive	

SMILES	Potency	activity, positive = activation
NS(=O)(=O)c1cc2c(cc1Cl)CN(C1CCCCC1)C2=O	inactive	
c1ccc(COCc2ccccc2)cc1	inactive	
CN1[C@@H]2CC[C@H]1CC(OC(=O)C(O)c1ccccc1)C2 (stereo not given in full)	inactive	
O=C(O)c1cc(C(=O)O)c(C(=O)O)cc1C(=O)O	inactive	
O=S(=O)(O)CCO	inactive	
FC(F)(F)C(F)(F)C(F)(F)C(F)(F)CCI	inactive	
Nc1ncnc2c1ncn2[C@@H]1O[C@H](CO)[C@@H](O)[C@H]1O	inactive	
C=CC/C=C/C/C=C/C/C=C/C	inactive	
COc1ccccc1N1CCN(CCCCNC(=O)c2ccc(-c3ccc(C(C)=O)cc3)cc2)CC1	inactive	
CC1(C)S[C@@H]2[C@H](NC(=O)C(c3ccccc3)S(=O)(=O)O)C(=O)N2[C@H]1C(=O)O (stereo not given in full)	inactive	
CN1C(=O)c2ccc([N+](=O)[O-])cc2C1=O	inactive	
Oc1c(Br)cc(Br)c2cccnc12	0.841 µM (active)	
CCN(CC)CCOC(=O)C(c1ccccc1)c1ccccc1	inactive	
CC(C)(C)C(=O)C(=O)O	inactive	
Oc1cc2ccccc2cc1O	inactive	
CCCCCCCC	inactive	
Nc1ccc(S(=O)(=O)NCc2ccccc2)cc1	inactive	
c1ccc2c(CC3=NCCN3)cccc2c1	inactive	
CC(O)COC(C)(C)C (stereo not given)	inactive	
O=C1c2ccccc2C(=O)C1c1ccc2ccccc2n1	1.21 µM (active)	
